Source: PubChem (National Center for Advancing Translational Sciences (NCATS))
HttQ103 aggreg: qHTS Multiplex Assay to Identify Dual Action Probes in a Cell Model of Huntington: Aggregate Formation (GFP) | PC12 HttQ103-GFP aggregates, Acumen cytometry, 40 h | Potency, µM (titrated, usually from 46.1 µM), hits mostly inhibitors | 1.1% of 220,000 active | AID 1688, 2009; further: nearly all actives have a fitted effect of over 60% in size
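PC12/HTTQ103-GFP, ecdysone-inducible; teb 100 nM; cpd qHTS titration; GFP aggregates read on laser cytometer, Ex 488/Em 500-530 nm.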
TGFb SMAD3 inh: qHTS for Inhibitors of TGF-b; 1.2% of 410,000 active; HepG2 CAGA-GFP TGF-b/SMAD3 reporter, GFP fluorescence, 18 h; TGF-beta stimulated, 500 pg/mL final; Potency, µM (doses to about 46.1 µM), actives largely listed as inhibitors; AID 588855, 2011; further: nearly all actives have a fitted effect of over 65% in size
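First, reporter cells (HEPG2 CAGA-GFP) rested 2 h at 37 degrees C. Next, compounds were pinned in and TGF-beta added to 500 pg/mL final. After 18 h, GFP was imaged per cell and summed per well.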
ATXN viability: Viability Counterscreen for Primary qHTS for Inhibitors of ATXN expression; S2 cells (HEK-293 line with an ATXN2-luciferase reporter) viability, CellTiter-Fluor protease fluorescence, 24 h; Potency, µM (titrated, usually from 56.7 µM), hits mostly cytotoxic; 0.49% of 400,000 active; further: nearly all actives have a fitted effect of over 40% in size
ATXN2 expr inh: Primary qHTS for Inhibitors of ATXN expression. 0.72% of 360,000 active. Potency, µM (series often up to 57 µM), most hits filed as inhibitors. HEK-293 ATXN2-luciferase reporter, luminescence, 24 h; further: nearly all actives have a fitted effect of over 55% in size
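qHTS (up to 57 uM final) was run with 24 h compound exposure of reporter cells at 37 °C. Each well was multiplexed: SteadyGlo luminescence measured ATXN2-luciferase expression after a fluorogenic Gly-Phe-AFC viability readout (25 uM final).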
HepG2 tox-1: qHTS for Inhibitors of TGF-b: Cytotox Counterscreen | Potency, µM (highest dose often 46.1 µM), usual class: cytotoxic | HepG2 CAGA-GFP viability, ATP luminescence, 18 h | AID 588856, 2011 | 0.76% of 410,000 active
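CellTiter-Glo luminescence gave cytotoxicity after 18 hours at 37 degrees C. The cells were HepG2 CAGA-GFP in 1% FBS DMEM, stimulated with 500 pg/mL TGF-beta after compound addition. %Activity was normalised to no-cell wells (complete cell-killing) and DMSO (no toxicity), and curves were fitted and classified.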
HTT ATP protect: qHTS Multiplex Assay to Identify Dual Action Probes in a Cell Model of Huntington: Cytoprotection (ATP) | PC12 HTT-Q103 induced, cytoprotection, ATP luminescence, 40 h | Potency, µM (highest dose often 56.4 µM), most hits filed as activators | 0.14% of 230,000 active; further: nearly all actives have a fitted effect of over 45% in size
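PC12 cells stably carrying ecdysone-inducible Htt exon 1 (Q103)–GFP were induced with 100 nM tebufenozide (final) alongside library compounds in a dose series. Cytoprotection was scored as retained ATP by ATPlite luminescence.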
TGFb confirm: qHTS for Inhibitors of TGF-b: Confirmation of Cherry Picks; HepG2 CAGA-GFP TGF-b reporter, GFP fluorescence, 18 h; cells stimulated with TGF-beta, 500 pg/mL; 63% of 1,600 active; AID 720534, 2013; Potency, µM (top dose mostly 46.1 µM), hits mostly inhibitors; shares compounds with TGFb SMAD3 inh; further: nearly all actives have a fitted effect of over 65% in size
HepG2 tox-2: qHTS for Inhibitors of TGF-b: Cytotox Counterscreen for Cherry Picks | shares compounds with TGFb SMAD3 inh | HepG2 CAGA-GFP viability, ATP luminescence, 18 h; cells stimulated with TGF-beta, 500 pg/mL | Potency, µM (titrated, usually from 46.1 µM), hits mostly inhibitors | 27% of 1,600 active | AID 720535, 2013; further: nearly all actives have a fitted effect of over 70% in size
TGFb CCL64 inh: qHTS for Inhibitors of TGF-b: CCL64 Cells Orthogonal Assay for Cherry Picks; shares compounds with TGFb SMAD3 inh; CCL64 CAGA-GFP reporter, TGF-b stimulated, GFP fluorescence, 18 h; Potency, µM (series often up to 46.1 µM), usual class: inhibitors; 41% of 1,600 active; AID 720536, 2013; further: nearly all actives have a fitted effect of over 65% in size
COP TGFb inh: qHTS for Inhibitors of TGF-b: Hit Validation in HepG2 Cells using COP promoter; shares compounds with TGFb SMAD3 inh; Potency, µM (series often up to 46.1 µM), actives largely listed as inhibitors; AID 720537, 2013; 3% of 1,600 active; HepG2 COP-GFP TGF-b reporter, GFP fluorescence, 18 h; cells stimulated by added recombinant TGF-beta; further: nearly all actives have a fitted effect of over 70% in size
A number is an active result; . = inactive; ? = inconclusive; / = no result given; ! = not active in a repeat; [ ] = remark or other dose. Compounds with a hit are over-represented: about 2.8% of the library has one in this group of screens. The call rests on the fitted dose curve; in most records, active means well fitted curve in the direction sought with a large enough effect; inconclusive means small, poorly fitted or top-dose-only effect, or another doubt; inactive means no such curve, though single readings can be large; an effect the other way counts as inactive or inconclusive.

SMILES	HttQ103 aggreg	TGFb SMAD3 inh	ATXN viability	ATXN2 expr inh	HepG2 tox-1	HTT ATP protect	TGFb confirm	HepG2 tox-2	TGFb CCL64 inh	COP TGFb inh
CC(OC(=O)c1ccc2ccccc2c1)C(=O)N(C)Cc1ccccc1 (stereo unspecified)	/	.	.	.	.	/	/	/	/	/
COc1cccc(-c2cnc3c(NC=O)cc(-c4ccccc4Oc4ccccc4)cn23)c1	/	10µM	.	.	.	/	12µM	.	?	.
Clc1cccc[n+]1CCc1ccccc1	/	.	/	/	.	/	/	/	/	/
COc1cccc(C2(CC(=O)N3CCC(c4nc5ccccc5o4)CC3)CC(=O)N(C)C2=O)c1 (stereo unspecified)	/	/	.	/	/	/	/	/	/	/
O=C(CCn1cncn1)NCC1Cc2cc(-c3ccsc3)cc(Cl)c2O1 (stereo unspecified)	/	/	.	/	/	/	/	/	/	/
Cc1ccc(C)c(Nc2nc3nonc3nc2N2CCOCC2)c1	.	?	?	.	.	.	/	/	/	/
CC1=C(C(=O)OCc2ccc3nsnc3c2)N2C(=O)[C@@H](NC(=O)OCc3ccc4nsnc4c3)[C@H]2SC1	/	?	/	/	.	/	/	/	/	/
CCc1noc(C)c1C(=O)N1CCOc2ccc(CN3CCCC(C(=O)c4cccnc4)C3)cc2C1 (stereo unspecified)	/	/	.	/	/	/	/	/	/	/
Cc1cccc(C)c1NC(=O)CCCSc1nnc(-c2ccc(F)cc2)n1-c1ccccc1	.	7.9µM	.	.	.	.[0.074 µM]	?	.	?	.
COc1ccc(OC)c(CN2CCCC(n3cc(C(=O)N4CCCCC4)nn3)C2)c1 (stereo unspecified)	/	/	.	/	/	/	/	/	/	/
COc1ccc(NC(=S)N(CCCN2CCCC2)Cc2cccn2Cc2ccc(Cl)cc2)cc1Cl	?	3.16µM	/	/	6.31µM	.	?	?	?	.
O=C(NC(c1ccccc1)c1ccc2ccccc2n1)C1CCN(CCOc2ccc(Cl)cc2Cl)CC1 (stereo unspecified)	/	10µM	.	?	.	/	?	18µM	?	?
CC(C)C[C@H]1CN([C@@H](CC(C)C)CN2CCC[C@@H]2CN2C(=S)NC[C@@H]2Cc2ccc(O)cc2)C(=S)N1CCc1ccccc1	/	10µM	?	?	.	/	13µM	?	16µM	.
O=C(C[n+]1ccccc1Cl)c1ccccc1	/	.	/	/	.	/	/	/	/	/
Cn1c(NCC2CCCCC2)nc2cc(-c3ccsc3)sc2c1=O	/	?	.	.	.	/	23µM	?	?	.
NC(N)=N/N=C/c1ccccc1	.	.	?	.	.	.	/	/	/	/
Cc1[nH]n(-c2ccccc2)c(=S)c1C=NCCCN=Cc1c(C)[nH]n(-c2ccccc2)c1=S	.	0.562µM	?	?	.	.[10 µM]	.	.	.	.
Cc1sc2ncnc(N3CCC(C(=O)N(C)CC(=O)Nc4ccc(Cl)c(C(F)(F)F)c4)CC3)c2c1C	/	11µM	?	?	.	/	5.2µM	?	9.2µM	.
COc1ccccc1-n1cnc2cc(NCc3ccco3)ccc21	.	8.9µM	?	.	.	.	13µM	.	21µM	.
Clc1ccc(CSc2nnc(-c3ccccn3)n2Cc2cccs2)cc1Cl	/	8.91µM	?	?	.	/	14.6µM	?	?	.
CCC(C)Nc1nc(-c2ccccn2)nc2ccccc12 (stereo unspecified)	/	?	?	?	.	/	15µM	?	12µM	.
CCOC(=O)C#CC(CCc1ccccc1)OS(N)(=O)=O (stereo unspecified)	/	0.708µM	.	.	.	/	.	.	?	.
CCOC(=O)c1cc([N+](=O)[O-])sc1NC(=O)c1ccc(S(=O)(=O)N2CC3(C)CC2CC(C)(C)C3)cc1 (stereo unspecified)	?	?	?	.	.	?	?	?	?	.
Cc1ccc(C(=O)N/N=C\c2cccnc2)s1	/	.	.	.	.	/	/	/	/	/
Cn1c(NCc2ccncc2)nc2cc(-c3ccsc3)sc2c1=O	/	?	.	.	.	/	/	/	/	/
SMILES	HttQ103 aggreg	TGFb SMAD3 inh	ATXN viability	ATXN2 expr inh	HepG2 tox-1	HTT ATP protect	TGFb confirm	HepG2 tox-2	TGFb CCL64 inh	COP TGFb inh
CC(=O)O[C@@H](C[C@@H](C)C1=C2C[C@H](O)C3[C@@]4(C)CCC(=O)C(C)(C)C4CC[C@]3(C)[C@@]2(C)CC1)[C@H]1OC1(C)C (stereo partly specified)	/	11µM	35µM	?	.	/	13µM	?	?	.
CSc1oc(-c2ccc(F)cc2)nc1S(=O)(=O)c1ccc(Br)cc1	/	.	.	.	.	/	/	/	/	/
Cc1ccc(S(=O)(=O)Nc2cccc3cccnc23)cc1	12.6µM	3.98µM	?	5.62µM	.	.	16.4µM	.	8.2µM	.
C=CC(=O)Nc1cccc(Oc2ccnc(Nc3ccc(N4CCN(C)CC4)cc3)n2)c1	/	12.6µM	?	.	.	/	14.6µM	23.1µM	11.6µM	.
CC[C@@H]1OC(=O)[C@@H](C)[C@H](O[C@@H]2C[C@@](C)(OC)[C@@H](O)[C@H](C)O2)[C@H](C)[C@H](O[C@@H]2O[C@@H](C)C[C@@H](N(C)C)[C@H]2O)[C@@](C)(O)C[C@H](C)C(=O)[C@@H](C)[C@H](O)[C@@]1(C)O	/	/	/	/	/	.	/	/	/	/
Cc1ccc(C)c(CN2CCC(CNC(=O)Nc3ccc(Cl)cc3)CC2)c1	/	.	.	.	.	/	/	/	/	/
O=C1Cc2c([nH]c3ccc(Br)cc23)-c2ccccc2N1	/	2.8µM	?	.	.	16µM!	0.92µM	3.7µM	2.9µM	.
O=C(NNC(=O)c1cccnc1SCc1cccc([N+](=O)[O-])c1)c1ccc(F)cc1	?	.	?	?	.	.[10 µM]	/	/	/	/
CCCCCC(=O)Nc1cccc(C2=NOC3(C2)C[C@H](C(N)=O)N(C(=O)c2ccccc2C(=O)c2ccccc2)C3)c1 (stereo partly specified)	.[9.22 µM]	11µM	.	.	.	.[10 µM]	?	.	?	.
COc1ccc(S(=O)(=O)N2CCN(C(=O)c3cc(-c4ccc(Br)cc4)n[nH]3)CC2)cc1OC	/	?	.	?	.	/	/	/	/	/
